# In the library only some 4.2% were active in any assay of this set; here they are far more common.
# NALP1 inh: NALP1 inflammasome inhibitors in reconstituted yeast, colorimetric, S. cerevisiae, triplicate retest | S. cerevisiae NALP1/ASC/caspase-1 growth, X-gal OD620, 72 h | inhibition, % at 10 µM | 0.61% of 280,000 active | AID 2071, 2009; in the data active = inhibition mostly above about 24%, no sharp cut-off; inactive = mostly below about 32%
# tim10-1 inh: growth inhibitors of tim10-1 mutant yeast, primary screen, luminescence, uHTS. 2.2% of 330,000 active. S. cerevisiae tim10-1 ts strain growth, BacTiter-Glo, 24 h. inhibition, % at 20 µM;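 active = inhibition of at least 40%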;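 note: mutant grown at 25 °C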
# V-ATPase pH: regulators of yeast V-ATPase proton pumping, primary screen, pHLuorin cytosolic pH fluorescence; S. cerevisiae; response, % at 10 µM; 0.37% of 350,000 active; AID 504577, 2011; in the data active = response mostly above about 7.3%, no sharp cut-off; inactive = mostly below about 5.4%; note: actives read high
# TIM10 inh: growth inhibitors of isogenic TIM10 control yeast, primary screen, counter-screen for tim10-1 yeast inhibitor project, luminescence, uHTS. S. cerevisiae TIM10 strain growth, BacTiter-Glo luminescence, 24 h. inhibition, % at 10 µM. 1.4% of 330,000 active. AID 463195, 2010;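 active = inhibition of 40% or more at the single tested concentration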;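 note: wild-type TIM10 isogenic control strain grown at permissive 25 °C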
# tim23-1 inh: growth inhibitors of tim23-1 mutant yeast, primary screen, luminescence, uHTS. S. cerevisiae tim23-1 growth, BacTiter-Glo luminescence, 24 h. inhibition, % at 20 µM. 1.3% of 330,000 active;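 active = growth inhibition of the mutant yeast at or above 50%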;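 note: temperature-sensitive mutant grown at 25 °C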
# NLRP3 yeast inh: NALP3 inflammasome inhibitors in reconstituted yeast, primary screen, luminescence, uHTS. Yeast reconstituted NLRP3/ASC/caspase-1, beta-gal luminescence, 24 h. inhibition, % at 10 µM. 0.39% of 330,000 active. AID 2825, 2010;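 active = inhibition of 50% or more; inactive = inhibition below 50%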
# NALP3 confirm: NALP3 inhibitors retested in yeast, confirmation, luminescence, single concentration; yeast expressing human NALP3; 81% of 1,300 active; inhibition, % at 10 µM; AID 435006, 2010; shares compounds with NLRP3 yeast inh; in the data active = inhibition above about 48%
# Casp1 ASC ctr: CASP1-PYCARD signaling inhibition in yeast, confirmatory test, counterassay for NLRP3 inhibitor program, one-dose; shares compounds with NLRP3 yeast inh; yeast expressing Caspase-1-ASC, luminescence counter screen; inhibition, % at 10 µM; 66% of 1,000 active
# NALP3 yeast rt: NALP3 inhibitors in yeast, repeat test, confirmation, luminescence, single concentration, retest; shares compounds with NLRP3 yeast inh; yeast expressing human NALP3, luminescence read-out; inhibition, % at 10 µM; 53% of 1,000 active; AID 488794, 2010
# tim10-1 conf: growth inhibitors of tim10-1 mutant yeast, confirmation, single concentration, luminescence, S. cerevisiae. S. cerevisiae tim10-1 ts strain growth, BacTiter-Glo, 24 h. 56% of 7,400 active. shares compounds with tim10-1 inh. inhibition, % at 20 µM. AID 463213, 2010;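 active = inhibition of yeast growth at or above a set limit in either of two repeat tests at 20 µM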;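 note: tim10-1 mutant grown at permissive 25 °C to find synthetic lethal compounds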
# TIM10 conf: growth inhibitors of wild-type TIM10 yeast, confirmation, counter-screen for tim10-1 synthetic lethality project, single concentration, luminescence, S. cerevisiae | shares compounds with TIM10 inh | S. cerevisiae tim10 strain growth, BacTiter-Glo luminescence, 24 h | inhibition, % at 10 µM | 63% of 4,600 active | AID 463215, 2010;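 active = inhibition of yeast growth at or above a set limit in either of two replicates at 10 µM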; note: this counterscreen used the strain with wild-type TIM10
# tim23-1 confirm: tim23-1 mutant yeast growth inhibitors, confirmation, luminescence, single concentration; inhibition, % at 20 µM; shares compounds with tim23-1 inh; S. cerevisiae tim23-1 growth, BacTiter-Glo luminescence, 24 h; AID 463218, 2010; 83% of 4,400 active;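 active = inhibition above about 39% in either of two replicate wells at 20 µM, limit read from the data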;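 note: temperature-sensitive tim23-1 mutant grown at 25 °C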
# Numbers stand for hits; – = inactive; · = no result given. Cut-off read from the data, not from the text of the source, unless noted: active = inhibition above about 50%; inactive = the rest.
SMILES,NALP1 inh,tim10-1 inh,V-ATPase pH,TIM10 inh,tim23-1 inh,NLRP3 yeast inh,NALP3 confirm,Casp1 ASC ctr,NALP3 yeast rt,tim23-1 confirm,others
CCOC(=O)N1CCN(C(=O)c2cnn(-c3ccccc3)c2NC(=O)c2ccccc2F)CC1,–,–,–,–,–,–,·,·,·,·,
CCCCCCCCCCS(=O)(=O)N/N=C/c1ccccc1OC,–,–,–,–,–,–,·,·,·,·,
O=C(Cc1ccc(F)cc1)N/N=C/c1ccccn1,–,–,–,–,–,–,·,·,·,·,
C=C(C)COc1ccc2c(C)c(CC(=O)OC)c(=O)oc2c1C,–,80.4,–,86.5,61.5,66.3,77.9,83.0,79.8,64.8,tim10-1 conf=75.7;TIM10 conf=87.5
CCCCCCCn1c(=O)c(C(=O)OC)c(N)c2ccccc21,–,–,–,–,52.8,68.3,60.5,93.3,83.9,49.6,
CCOc1cc(/C=C\[N+](=O)[O-])ccc1OCC(=O)Nc1ccccc1C,–,–,–,55.7,57.5,58.2,–,·,·,77.7,TIM10 conf=–
CC(C)(C)CN1CCNC(=O)C1CC(=O)NCCc1cnn(-c2ccccc2)c1 (stereo unspecified),–,–,–,–,–,–,·,·,·,·,
CC(C)(C)n1nc(-c2ccc(Cl)cc2)c2c(N)ncnc21,–,–,–,50.2,62.8,87.7,93.5,95.2,90.0,61.8,TIM10 conf=47.1
Cc1cc(C)n2c(SCC(=O)N(C)C3CCS(=O)(=O)C3)nnc2n1 (stereo unspecified),–,–,–,–,–,–,·,·,·,·,
O=C(Nc1ccccc1)C1C(c2ccccc2)C1(Cl)Cl (stereo unspecified),–,43.5,–,–,55.0,59.0,71.8,64.2,59.8,47.5,tim10-1 conf=–
CSc1nc2cc(Oc3cccc(Cl)c3Cl)c(Cl)cc2[nH]1,–,53,–,55,74,83,91,96,95,–,tim10-1 conf=51;TIM10 conf=65
CC(C)(C)Sc1ccc(/C=N/O)cc1[N+](=O)[O-],–,–,–,–,–,–,·,·,·,·,
c1ccc2c(c1)-c1cccc3c1c-2cc1ccccc13,·,–,·,–,–,–,·,·,·,·,
O=C(O)C(Cc1ccccc1)N1C(=O)CCC1=O (stereo unspecified),–,–,–,–,–,–,·,·,·,·,
COC(=O)c1ccccc1NC1=C/C(=N\S(=O)(=O)c2ccc(C(=O)O)cc2)c2ccccc2C1=O,–,54,–,53,71,51,64,84,77,89,tim10-1 conf=77;TIM10 conf=65
CCOC(=O)c1c(C)[nH]c(C)c1S(=O)(=O)N1CCN(C(=O)c2ccco2)CC1,–,–,–,–,–,–,·,·,·,·,
Cc1ccc2nc(/C(C#N)=C\c3ccc(N4CCOCC4)o3)[nH]c2c1,–,–,–,–,–,–,·,·,·,·,
COc1ccc(CN2CCNC(=O)C2CC(=O)NCc2cc(C)n(C)n2)c(F)c1 (stereo unspecified),–,–,–,–,–,–,·,·,·,·,
O=C(N/N=C/C(Cl)=C\c1ccccc1)c1cccs1,–,–,–,–,64.3,59.9,69.0,·,·,64.4,
O=c1c2c(-c3cccs3)csc2ncn1-c1ccccc1,–,–,–,–,–,–,·,·,·,·,
Cc1cc(C(=O)CCl)c(C)n1CCc1ccccc1,–,–,·,–,65.9,–,–,·,·,–,
CCOc1ccc(C(=O)NC(=S)Nc2cccnc2)cc1,–,–,–,–,–,–,·,·,·,·,
CN1C/C(=C/c2ccsc2)C(=O)/C(=C/c2ccsc2)C1,·,54,–,49,–,63,56,79,65,·,tim10-1 conf=31;TIM10 conf=33
O=C(Nc1cccc(Cl)c1)c1ccccc1,·,–,–,57.8,62.0,82.6,92.6,91.4,82.6,76.1,TIM10 conf=57.4
Cc1cccc(NCc2cc(Cl)cc(Cl)c2O)n1,–,42.6,–,–,52.1,52.8,50.7,57.0,55.9,56.0,tim10-1 conf=–
SMILES,NALP1 inh,tim10-1 inh,V-ATPase pH,TIM10 inh,tim23-1 inh,NLRP3 yeast inh,NALP3 confirm,Casp1 ASC ctr,NALP3 yeast rt,tim23-1 confirm,others
NC(=S)N/N=C/c1ccc(C23CC4CC(CC(C4)C2)C3)cc1,–,–,·,–,74.9,63.6,–,·,·,68.0,
O=C(Nc1nsc(-c2ccccc2)n1)c1cccs1,·,–,–,–,68.3,54.4,64.7,–,–,52.7,
CC1(C)Cc2c(sc(NC(=O)C(=O)N3CCCC3)c2C(=O)O)CO1,–,–,–,–,–,–,·,·,·,·,
O=C(NCCc1ccccc1)c1c(O)c2ccccc2[nH]c1=O,–,–,–,–,–,–,·,·,·,·,
COc1ccc2[nH]c3c(C)c4ccncc4c(C)c3c2c1,55.3,58.2,–,58.8,50.1,88.7,95.9,98.7,90.7,69.1,tim10-1 conf=–;TIM10 conf=70.7
Cc1nc(Nc2nc3c(c(=O)[nH]2)CCC3)nc2ccccc12,·,60,–,83,64,77,71,–,–,62,tim10-1 conf=72;TIM10 conf=75
O=c1c2ccc(Cl)cc2nc(-c2ccc([N+](=O)[O-])cc2)n1O,–,–,–,63.0,54.6,57.4,81.4,62.2,53.8,62.8,TIM10 conf=44.6
CCCC1CCC(c2ccc(C(=O)NN)cc2)CC1 (stereo unspecified),–,–,–,47.3,54.7,51.5,–,·,·,–,TIM10 conf=32.5
O=C(Nc1csc(Cl)c1)c1ccccc1,·,–,–,43.2,55.5,80.5,80.9,86.0,78.6,68.8,TIM10 conf=41.2
CCc1c(C)sc(NC(=O)c2cc(-c3ccc(O)cc3)on2)c1C#N,–,–,–,–,–,–,·,·,·,·,
Cc1ccc(NC(=O)C2CCN(c3ncnc4sc(C)c(C)c34)CC2)cc1S(=O)(=O)N(C)C,·,–,–,–,–,–,·,·,·,·,
CCOC(=O)c1c(-c2ccc(C)o2)csc1NC(=O)CN1CCOCC1,–,–,–,–,–,–,·,·,·,·,
CC(C)(C)c1csc(NC(=O)c2ccccc2O)n1,–,83.9,–,67.3,89.4,54.6,55.1,59.0,–,92.5,tim10-1 conf=84.1;TIM10 conf=72.1
CCOC(=O)N1CCN(C(=O)c2ccc(NC(C)=O)cc2)CC1,–,–,–,–,–,–,·,·,·,·,
Cc1onc(-c2c(F)cccc2Cl)c1C(=O)O/N=C(\N)c1ccc([N+](=O)[O-])o1,–,–,–,–,–,–,·,·,·,·,
COc1c(OC(C)=O)c(=O)n2c3ccccc3c3ccnc1c32,·,70.1,–,72.6,83.0,70.7,75.2,–,63.9,66.6,tim10-1 conf=63.6;TIM10 conf=80.0
CCNC(=S)NNC(=O)c1cc(-c2cccc(OCC)c2)nc2ccccc12,–,–,–,–,–,–,·,·,·,·,

# Screens deposited in PubChem by several laboratories.
